Hit rate of the full screen: of about 400,000 compounds, about 2,100 (0.53%) were called active. Roughly 14% stayed inconclusive and do not appear here. No rule for the calls is given here. Shown is part of a subset that was picked to be rich in actives.

The values that follow come from ChEMBL document CHEMBL1201862, “PubChem BioAssay data set” (2004).

The target of this assay is Ataxin-2 (Homo sapiens) (UniProt Q99700). The assay can be described thus: qHTS for Inhibitors of ATXN expression. Type of assay: functional. In general terms: qHTS replaces the single test concentration by a dilution series.
Chain of Ataxin-2 (Homo sapiens) (Q99700 whole entry): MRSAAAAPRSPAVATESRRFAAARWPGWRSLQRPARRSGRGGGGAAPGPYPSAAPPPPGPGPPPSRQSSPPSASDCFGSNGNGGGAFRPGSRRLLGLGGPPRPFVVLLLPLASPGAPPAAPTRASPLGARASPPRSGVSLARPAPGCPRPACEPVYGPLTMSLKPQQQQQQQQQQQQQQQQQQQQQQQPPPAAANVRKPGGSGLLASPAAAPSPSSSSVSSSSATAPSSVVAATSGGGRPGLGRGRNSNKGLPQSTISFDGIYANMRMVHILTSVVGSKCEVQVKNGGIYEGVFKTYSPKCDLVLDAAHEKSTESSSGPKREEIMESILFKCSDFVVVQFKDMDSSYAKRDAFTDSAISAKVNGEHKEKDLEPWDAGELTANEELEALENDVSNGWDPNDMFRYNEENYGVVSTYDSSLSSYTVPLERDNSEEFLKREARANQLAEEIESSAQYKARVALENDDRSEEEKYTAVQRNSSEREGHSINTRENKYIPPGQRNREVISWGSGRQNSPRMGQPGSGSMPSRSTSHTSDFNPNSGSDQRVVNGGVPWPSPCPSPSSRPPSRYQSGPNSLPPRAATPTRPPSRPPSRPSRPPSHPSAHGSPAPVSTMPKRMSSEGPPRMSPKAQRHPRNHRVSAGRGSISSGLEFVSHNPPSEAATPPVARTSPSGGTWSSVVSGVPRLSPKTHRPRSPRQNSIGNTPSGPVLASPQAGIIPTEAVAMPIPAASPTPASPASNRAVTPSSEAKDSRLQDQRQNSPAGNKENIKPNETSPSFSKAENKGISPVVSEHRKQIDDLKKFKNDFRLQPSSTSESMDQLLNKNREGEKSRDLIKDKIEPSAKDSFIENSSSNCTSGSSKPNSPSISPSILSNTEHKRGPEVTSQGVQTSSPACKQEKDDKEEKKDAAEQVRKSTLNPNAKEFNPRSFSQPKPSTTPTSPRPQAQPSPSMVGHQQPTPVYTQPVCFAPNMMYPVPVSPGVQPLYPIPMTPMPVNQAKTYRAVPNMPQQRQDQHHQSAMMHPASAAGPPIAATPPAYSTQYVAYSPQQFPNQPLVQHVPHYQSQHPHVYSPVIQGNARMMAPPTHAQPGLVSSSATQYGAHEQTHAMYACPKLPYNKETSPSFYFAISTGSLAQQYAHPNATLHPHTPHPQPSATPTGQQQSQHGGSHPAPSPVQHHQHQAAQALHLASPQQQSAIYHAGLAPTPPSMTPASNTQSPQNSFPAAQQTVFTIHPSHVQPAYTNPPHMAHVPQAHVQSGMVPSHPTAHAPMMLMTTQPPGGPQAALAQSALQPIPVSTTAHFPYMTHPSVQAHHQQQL
As for `COCC(=O)N1CCC(n2nccc2NC(=O)CCOc2ccccc2)CC1`, the Potency entry is “inactive”.

On to `CCn1nc(C(=O)Nc2nc(-c3ccccn3)cs2)c2ccccc2c1=O`, for which the Potency is 31.6 µM (active).

`CC1(C)Cc2c(sc3nc(SCC(=O)O)nc(N)c23)CO1`: the Potency result was “inactive”.

In the case of `CCOC(=O)c1c(C)n(O)c2ccc(Cl)cc2c1=O`, the Potency entry is “inactive”.

In the case of `COc1cccc(C(=O)C(C#N)=C(SC)SC)c1`, the Potency was 14.1 µM (active).

For the molecule `CCCOc1ccc(C(=O)c2ccccc2C(=O)OC2CCOC2=O)cc1OCCC` (stereo not drawn), the Potency was 39.8 µM (active).

In the case of `Cc1cccc(N=C(S)N2CCC(C(N)=O)(N3CCCCC3)CC2)c1C`, the Potency entry is “inactive”.

Take `COCCCn1c(=N)c(C(=O)NCC2CCCO2)cc2c(=O)n3cccc(C)c3nc21` (stereo not drawn): the Potency entry was “inactive”.

With `O=C(CCC1CCCCC1)Nc1nncs1`, the Potency entry was “inactive”.

Turning to `COc1ccc(C2C=C(c3ccccc3)Nc3nc(NS(=O)(=O)c4ccc(C)cc4)nn32)cc1` (stereo not drawn), the Potency result was “inactive”.

On to `COC(=O)c1c(C)[nH]c(C(=O)NCCc2ccc(S(N)(=O)=O)cc2)c1C`, for which the Potency result is “inactive”.

Take `CC(NCC(O)COCCC12CC3CC(CC(C3)C1)C2)c1ccccc1` (stereo not drawn): the Potency was 39.8 µM (active).

Take `CCN(CC)c1ccc(C=C(c2nnnn2-c2ccccc2)c2nnnn2-c2ccccc2)cc1`: the Potency result is “inactive”.

For `Cc1cc(/C=c2\sc3nc4ccccc4n3c2=O)c(C)n1-c1ccc(C(=O)O)cc1`, the Potency entry was “inactive”.

With `Clc1cccc(N2CCN(Cc3nnc(-c4ccccc4)o3)CC2)c1`, the Potency entry was “inactive”.

For the molecule `O=C(CN1CCCC1)Nc1ccc(Br)cc1`, the Potency entry was “inactive”.

Consider `O=C(Cn1cc(/C=C\[N+](=O)[O-])c2ccccc21)Nc1ccccc1`, for which the Potency is 35.5 µM (active).

With `COc1cc(/C=C(\C#N)c2nc3cc(C)ccc3[nH]2)ccc1OCc1ccc(C)cc1`, the Potency result was “inactive”.

Consider `N#Cc1cc2c(=O)n3ccccc3nc2n(Cc2ccco2)/c1=N/C(=O)c1ccco1`, for which the Potency entry is “inactive”.

In the case of `Cc1cccc(C2=NN(c3ccccc3)[C@H](CO)[C@H]2c2ccc(F)cc2)c1`, the Potency result was “inactive”.

Take `O=C(NCc1ccc2c(c1)OCO2)c1nc(S(=O)(=O)Cc2ccccc2F)ncc1Cl`: the Potency was 20 µM (active).

For `Cc1ccc(N(C)C(CNS(=O)(=O)c2ccccc2)c2ccccc2)cc1` (stereo not drawn), the Potency was 25.1 µM (active).

On to `O=C(O)c1ccccc1Cc1nc(O)c2ccc(Cl)cc2n1`, for which the Potency entry is “inactive”.

Take `O=C(COc1ccccc1F)Nc1ccc(Cl)c(-c2nc3ccccc3[nH]2)c1`: the Potency is 39.8 µM (active).

For the molecule `OC(COC(c1ccc(Cl)cc1)c1ccc(Cl)cc1)CN1CCc2ccccc2C1` (stereo not drawn), the Potency is 25.1 µM (active).

Consider `Cc1cc2oc(=O)cc(Cn3ncc(Cl)c(Cl)c3=O)c2cc1Cl`, for which the Potency is 39.8 µM (active).

With `CCCc1cc(NCCCN(C)C)n2c(nc3ccccc32)c1C#N`, the Potency result is “inactive”.

Turning to `CCOC(=O)c1cc2c(=O)n3ccccc3nc2n(Cc2ccco2)/c1=N/C(=O)c1cccnc1`, the Potency entry was “inactive”.

Turning to `COCCSc1ccccc1C(=O)N1CCc2ccccc21`, the Potency result is “inactive”.

For the molecule `O=C(NCCCn1ccnc1)c1ccc(-c2ccccc2)cc1`, the Potency entry is “inactive”.

For `COc1ccc(Nc2nc(Nc3ccc(OC)cc3OC)nc(N3CCN(C)CC3)n2)c(OC)c1`, the Potency entry is “inactive”.

With `CC(=O)c1c(C)[nH]c(C(=O)OCC(=O)c2ccc3c(c2)NC(=O)CO3)c1C`, the Potency result was “inactive”.

On to `CN(C)CCN(Cc1cc2cc3c(cc2nc1O)OCO3)C(S)=NCC1CCCO1` (stereo not drawn), for which the Potency entry is “inactive”.

As to `CCn1c(O)c(N=NC(S)=NCC2CCCO2)c2ccccc21` (stereo not drawn), the Potency was 8.91 µM (active).

Turning to `N#Cc1c(-c2cccc(Br)c2)cc(-c2ccco2)nc1O`, the Potency entry was “inactive”.

With `Cc1ccc(Nc2c(-c3ccsc3)nc3cccc(C)n23)cc1`, the Potency is 25.1 µM (active).

As to `C=C1C(=O)[C@]23C[C@H]1CCC2[C@@]1(C)C(C[C@@H]3O)[C@](C)(C(=O)OC)CC[C@@H]1O` (stereo partly drawn), the Potency is 35.5 µM (active).

`Cc1cc(/C=C(/C#N)c2nc3ccccc3[nH]2)c(C)n1-c1ccccc1C(=O)O`: the Potency result was “inactive”.

On to `Cc1ccc(-c2nn(-c3ccccc3)c3[nH]c(=O)c(CNCc4ccccc4)cc23)cc1`, for which the Potency is 39.8 µM (active).

For `Cc1nn(C)c(C)c1N1C(=O)c2cccc3c(Br)ccc(c23)C1=O`, the Potency result was “inactive”.

For `Cc1c(/N=C2\C=CC(=O)c3ccccc32)c(=O)n(-c2ccccc2)n1C`, the Potency entry is “inactive”.

On to `CCn1c(=N)c(C(=O)NC)cc2c(=O)n3cccc(C)c3nc21`, for which the Potency result is “inactive”.

Consider `COc1ccc(-c2nc(CN3CCC(C(=O)NC4CCCc5ccccc54)CC3)c(C)o2)cc1OC` (stereo not drawn), for which the Potency result is “inactive”.

`COC(=O)c1cccc(OCCCN2CCC(C(O)(c3ccccc3)c3ccccc3)CC2)c1`: the Potency was 35.5 µM (active).

For `Cc1cc(/C=N/NC(=O)Cn2c3ccccc3c(=O)c3ccccc32)c(C)n1-c1ccc(Cl)cc1`, the Potency result was “inactive”.

With `Cc1ccc(C(=O)NNC(=O)COC(=O)COc2ccccc2C#N)cc1`, the Potency entry is “inactive”.

With `CCCc1nn(C)c(C(=O)Nc2cccc(CC)c2)c1Cl`, the Potency entry was “inactive”.

Turning to `Cc1ccc(-c2nc3ccc(C)cn3c2Cc2ccsc2)cc1`, the Potency was 22.4 µM (active).

As to `COc1ccc(NCC(=O)n2c(C)c(C)c3ccccc32)cc1`, the Potency result is “inactive”.

For `Cc1cccn2c(=O)c3cc(C(=O)NC(C)c4ccccc4)c(=N)n(CCOCCO)c3nc12` (stereo not drawn), the Potency entry is “inactive”.

With `Cc1ccc(-c2csc3ncnc(Sc4nnc(CN5CCCCCC5=O)o4)c23)cc1`, the Potency was 39.8 µM (active).

As for `CCOC(=O)c1c(NC(=O)c2ccc(S(=O)(=O)N3CCCC(C)C3)cc2)sc2c1CCN(C(C)C)C2` (stereo not drawn), the Potency entry is “inactive”.

Turning to `Cc1sc2ncn(CC(=O)NCC3COc4ccccc4O3)c(=O)c2c1S(=O)(=O)N1CCCCC1` (stereo not drawn), the Potency result was “inactive”.

As for `COc1ccc(CN2CCN(CC3CC3)CC2CCO)c(C)c1C` (stereo not drawn), the Potency entry was “inactive”.

For `COc1ccc(OC)c(N/C=C/C(=O)c2ccc(OC)c(OC)c2)c1`, the Potency entry is “inactive”.

Regarding `COc1ccc(C(=O)c2sc3nc4c(c(C(F)(F)F)c3c2N)CN(C(C)=O)CC4)cc1OC`, the Potency entry is “inactive”.

For the molecule `Cc1cc(C)cc(NC(=O)Cn2cc(C=O)c3ccccc32)c1`, the Potency entry was “inactive”.

Consider `CC(C)(C)c1ccc(C2=CC(c3ccccc3)n3ncnc3N2)cc1` (stereo not drawn), for which the Potency entry is “inactive”.

For the molecule `O=C(O)c1ccc(NC2=C/C(=N/S(=O)(=O)c3ccccc3)c3ccccc3C2=O)cc1`, the Potency is 39.8 µM (active).

`O=c1c2nccnc2[nH]c(=S)n1Cc1ccccc1Cl`: the Potency entry is “inactive”.

Regarding `CC1CCN(c2nc(Cl)nc(Nc3ccc([N+](=O)[O-])cc3)n2)CC1`, the Potency was 39.8 µM (active).

For `O=C(Nc1ccc(F)cc1)c1ccc2nc(O)c(O)nc2c1`, the Potency entry was “inactive”.

Consider `CCNC(=S)N/N=C/c1sc(N2CCCCC2)nc1-c1cccs1`, for which the Potency entry is “inactive”.

Turning to `COc1ccc(Cl)cc1CC1(C)C(=O)Nc2ccc(S(=O)(=O)NC3CCCCC3)cc21` (stereo not drawn), the Potency was 35.5 µM (active).

Consider `CCC(C)NC(=O)CN1C(=O)c2cccc3cccc1c23` (stereo not drawn), for which the Potency entry was “inactive”.

As for `c1csc(CNc2nc(Oc3ccncc3)c3sccc3n2)c1`, the Potency entry was “inactive”.

As for `C[C@@H]1CN([C@H](C)CO)C(=O)Cc2cc(NS(=O)(=O)c3ccc(Cl)cc3)ccc2O[C@H]1CN(C)Cc1ccc(C(F)(F)F)cc1`, the Potency was 25.1 µM (active).

Consider `Nc1c(C(=O)Nc2ccccc2Br)sc2nc(-c3cccs3)ccc12`, for which the Potency entry was “inactive”.

In the case of `CC(=O)Nc1ccc(NC(=O)CC2CCCC2)cc1`, the Potency result is “inactive”.

For `O=C(Cn1c2ccccc2c(=O)c2ccccc21)N/N=C/c1ccc(N2CCCC2)c([N+](=O)[O-])c1`, the Potency is 39.8 µM (active).

`COc1ccccc1[C@@H]1C(c2cccc(Cl)c2)=NN(c2ccc(Br)cc2)[C@H]1C(=O)N1CCOC1=O`: the Potency entry was “inactive”.

Take `Cc1cc(O)c(C(C)C)cc1C1(c2cc(C(C)C)c(O)cc2C)OC(=O)c2ccccc21`: the Potency was 31.6 µM (active).

Turning to `Cc1ccc(C)c(OCC(O)CN2CCC(CN3C(=O)c4cccc5cccc(c45)C3=O)CC2)c1` (stereo not drawn), the Potency is 39.8 µM (active).

In the case of `CC(=O)Nc1nc2n(n1)C(c1ccc(F)cc1)C=C(c1ccccc1)N2` (stereo not drawn), the Potency result was “inactive”.

As to `O=C1Cc2ccccc2C(=O)N1Cc1cccc(Cl)c1`, the Potency entry is “inactive”.

`O=S(=O)(c1ccccc1)c1ccc(N2CCCCCC2)cc1`: the Potency entry was “inactive”.

Regarding `Cc1ccc(C(=O)C(C)[n+]2cccc(C(N)=O)c2)cc1` (stereo not drawn), the Potency result is “inactive”.

As to `Cc1cc(N2CCOCC2)nc2ccc(NC(=O)CCC(=O)N3CCCC(C)C3)cc12` (stereo not drawn), the Potency entry is “inactive”.

As for `Cc1cc(NC(=O)CSc2nc3c(C)cccc3cc2C#N)no1`, the Potency entry is “inactive”.

Regarding `S=C(NCc1ccccc1)N/N=C/c1cccs1`, the Potency result is “inactive”.

On to `Cc1cc(C(=O)Nc2ccc(S(=O)(=O)N3CCOCC3)cc2)c(C)o1`, for which the Potency result was “inactive”.

As to `CCc1ccc(NC(=O)COc2ccc(/C=C(/C#N)c3nc4ccccc4[nH]3)cc2OC)cc1`, the Potency result was “inactive”.

`COc1ccc(Nc2ncc(F)c(N3CCOCC3)n2)cc1`: the Potency result is “inactive”.

In the case of `Cc1cc(S(=O)(=O)Nc2cccc(-c3ccc(N4CCOCC4)nn3)c2)c(C)cc1Cl`, the Potency is 39.8 µM (active).

As to `O=C(NNC(=O)c1cc(-c2ccc(Br)cc2)nc2ccccc12)c1csc(N2CCOCC2)n1`, the Potency result is “inactive”.

For `Cc1cc(C(=O)N2CCN(C(=O)c3ccco3)CC2)ccc1[N+](=O)[O-]`, the Potency result is “inactive”.

In the case of `O=C(Nc1cccc(NC(=O)c2cc([N+](=O)[O-])ccc2Cl)n1)c1cc([N+](=O)[O-])ccc1Cl`, the Potency is 22.4 µM (active).

Regarding `O=C(NCCOC(=O)c1ccccc1)c1ccccc1`, the Potency entry is “inactive”.

As for `Cn1c(=O)n(CCOc2ccc([N+](=O)[O-])cc2)c2ccccc21`, the Potency entry is “inactive”.

With `COC(=O)c1cc2c(=O)c3ccccc3oc2nc1/C=C/N(C)C`, the Potency entry was “inactive”.

In the case of `CC(C)c1ccc(NC(=O)Nc2nc(C(N)c3ccccc3Cl)cs2)cc1` (stereo not drawn), the Potency is 35.5 µM (active).

In the case of `CC(C)CN(CC(C)C)S(=O)(=O)c1ccc(C(=O)Nc2sc3c(c2C(N)=O)CC(C)(C)NC3(C)C)cc1`, the Potency entry is “inactive”.

For the molecule `Cn1cc(CN2CCc3c([nH]c4ccccc34)C2C2CCCCC2)cn1` (stereo not drawn), the Potency result is “inactive”.

For `COCCN(Cc1ccccc1)C(=O)c1ccc(C(=O)c2ccccc2)cc1`, the Potency entry is “inactive”.

Turning to `C=C1C(=O)OC2CC1C(O)CC(C)=CCCC(C)=CC(O)CC2C` (stereo not drawn), the Potency was 15 µM (active).

Take `c1ccc(-c2nc(N3CCCCC3)nc3ccccc23)cc1`: the Potency entry is “inactive”.

For `O=C(NC1CC1)c1cc(-c2ccc(Br)cc2)nc2ccccc12`, the Potency entry is “inactive”.

Take `CCOC(=O)CN1N=C(c2ccc(Cl)cc2)CCC1=O`: the Potency result was “inactive”.

As to `C=CCNC(=O)C1CC(=O)N(c2ccc(OCC(=O)N3CCCC3)cc2)C1` (stereo not drawn), the Potency entry is “inactive”.

On to `Cc1ccc(C(=O)N2CCN(Cc3ccc4c(c3)OCO4)CC2)cc1S(=O)(=O)N1CCOCC1`, for which the Potency result is “inactive”.

With `Cc1cccn2c(=O)c3cc(S(=O)(=O)c4ccccc4)c(=N)n(Cc4ccco4)c3nc12`, the Potency entry was “inactive”.

Consider `Cc1cccnc1Nc1nc(-c2ccccn2)cs1`, for which the Potency is 0.794 µM (active).

Turning to `CC(=O)Nc1ccc(NC(=O)C(C)OC(=O)CCSc2ccccc2Cl)cc1` (stereo not drawn), the Potency entry is “inactive”.
